Data reported in the supplement of paper PMC6555819.

tested on: VDR:RXRa (NR concentration 270 nM, RXRa partner concentration 90 nM); experiment: PBM binding z-score (relative to random genomic background probes); higher = stronger binding; sequences stand for … in GC…GCGATTGACAGCGTAGAATGAAGG
Experimental: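 Protein-binding microarray (Agilent 4x180K custom design, double-stranded 60-nt probes: 5' GC cap, 34-nt variable region, 24-nt constant primer region; full probe sequence given). Purified or IVT nuclear receptor:RXRα heterodimers (3:1 NR:RXRα, mostly 270:90 nM) or homodimers were incubated for 1 h in PBS with 2% milk and no ligand, then detected with Alexa488 antibodies. Fluorescence from o1-orientation probes (~5 replicates averaged) was converted to z-scores against 500 random hg19 background probes. Variable regions are seed direct-repeat (DR0–DR5) sites, all their single-nucleotide variants and half-site ablations.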

Row | Sequence | PBM binding z-score
1 | AGAATGAGGTTACCAAAGATCAGGGAAACGCTTG | 1.37
2 | ACTAGCAGGACAAGGGTCACTCAAGATTAGTCCG | 3.05
3 | TTACCAAGGTGAGCTGTGGTCGTTGATCCAACTC | -0.311
4 | CCAACTAGGTCATCCAGGACAGTGAATACATTGA | 4.58
5 | CGGACGAGGGCATGAGTTGATAGCAAATGCCGAT | 1.21
6 | ACTATGAGTTGACTTAGGGCAACCGATACGACGC | 1.16
7 | ATTTCTAGGTAACCAAGTTCAGTGAATGCCGAAC | 4.22
8 | AGTCAAAGTTCAGGACGAGCTAACGTAAAGCACG | 1.8
9 | CCTTATGGGTCACTGACAGGTTATAGCATTTGGA | 2.89
10 | CAAACTAGGTCAAGAGGTCAACGTCCGCTTCCCG | 5.97
11 | TCTGCTAGGTCAGTTGGTCAGCTTACGAGCTGCC | 0.0848
12 | GCTAGCAGGCCATTTCGGTCACTCAATGACGGGC | -0.644
13 | ATCTCTAGGTAAAAGCTCAGTGAATCCCGAGGAT | -0.227
14 | TGTAGTTGGTCAAAGGTCACACACTCGAAATGCG | 5.19
15 | TATACATGGTCAAAGGCCAGAGTACGAATGTCGA | 0.445
16 | CCTACTGGGCCAAAAAGGTCATGGATGCCGATAA | 4.54
17 | TACACAGGGTCAAAGGCCAGAGTACGAATGTCGA | 4.89
18 | CCGACTGGGGCGAGGTTACCATAACGCACAGCCA | 0.364
19 | CAAACTAGGTCAAGTGGTCAAAGTCCGCTTCCCG | 2.52
20 | AGACCGAGGGCACGCTGAGTTGATAGCAGAGTAG | 2.21

Row | Sequence | PBM binding z-score
21 | ATCGAAAGGTCTACGAGGTGAGTATACACCGTTT | 1.6
22 | TCTATTAGTTGAGTAGGGCAACCGAAACAGCGGA | -0.07
23 | TTACCACGGTGAGCTGAGGTCGTTGATCCAACTC | 1.57
24 | TAGCCTAGGTCATGGGCCAATATACCACGCGAAC | 2.06
25 | CCTACCGGGCCACGAAAGGTCATTGATTCAGTGA | 4.1
26 | TCTAGCAGGCCAGAGCGTCACTCAAGAGGTACGG | -0.608
27 | ATCTCTAGGTAAAAGTTCAGCGAATCCCGAGGAT | 1.69
28 | ATACCAAGGTGATCGTGAGATCGTTGATACTAAC | 0.19
29 | TCATATAAGTAAAGGTGAAAGTCGAACGATATGA | 0.925
30 | CGTCCAAGGTCATAGTAGGTCAGTGAAGACAGAT | 5.64
31 | AGAATGAGGTTACCAAAGATCAGGGGAACGCTTG | 1.49
32 | AGTCATAGTTCAGGACGAGGTAACGTAAAGCACG | 0.92
33 | TCATATAGGGAAACAGGTGAAAGTCCGTAAGTTA | 0.918
34 | AGTCAAAGTTCACTAGGTAACGCAAGATTCAGCT | 3.39
35 | GCTAGTTAGTCAGTAAAAGGTCACACACCGGTCG | 3.78
36 | TCTATTAGTTGATTTGGGCAACCGAAACAGCGGA | 0.688
37 | ATCTGTAGGTAACAAGTTCAGTGAAAGAGAGGAC | 2
38 | CCTCGCAGGACAACAGGAGGTCAGAGCTGCCAGA | 1.42
39 | CCTTACGGGTCACGAGGTTTTAGCACGACGAGCG | 5.64
40 | CTTGCTAGGTCATGGTCAGCTAATCTACAGTATG | 1.59
